Measured values reported in the supplement of paper PMC4466140.

B1: unnamed (peptide)
chain: LEFRAILFIPKRAPF

Target: AgAbp1
Experiment: SPOT peptide array binding signal intensity (averaged, normalized) (arbitrary units (background-subtracted, floor 0; scale differs between SH3 domains)); higher = stronger binding of the SH3 domain to the peptide
In short: (§1)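 Peptides were synthetic 15-mers on cellulose membranes, with every cysteine replaced by serine. They were incubated overnight at 4°C with GST-SH3 domains from four yeast species at 10 μg/ml in TBS-based blocking buffer. Binding signal, the replicate-averaged normalized and background-subtracted spot intensity, is in arbitrary units that differ between domains.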

Row | Binder | SPOT peptide array binding signal intensity
1 | B1 | 9

Target: AgBbc1
Experiment: as above
In short: as §1

Row | Binder | SPOT peptide array binding signal intensity
2 | B1 | 11.8

Target: AgBem1-D1
Experiment: as above
In short: as §1

Row | Binder | SPOT peptide array binding signal intensity
3 | B1 | 198

Target: AgBzz1-D1
Experiment: as above
In short: as §1

Row | Binder | SPOT peptide array binding signal intensity
4 | B1 | 30.5

Target: AgBzz1-D2
Experiment: as above
In short: as §1

Row | Binder | SPOT peptide array binding signal intensity
5 | B1 | 37

Target: AgCyk3
Experiment: as above
In short: as §1

Row | Binder | SPOT peptide array binding signal intensity
6 | B1 | 4

Target: AgFus1
Experiment: as above
In short: as §1

Row | Binder | SPOT peptide array binding signal intensity
7 | B1 | 2310

Target: AgHof1
Experiment: as above
In short: as §1

Row | Binder | SPOT peptide array binding signal intensity
8 | B1 | 52.8

Target: AgHse1
Experiment: as above
In short: as §1

Row | Binder | SPOT peptide array binding signal intensity
9 | B1 | 654

Target: AgLsb1
Experiment: as above
In short: as §1

Row | Binder | SPOT peptide array binding signal intensity
10 | B1 | 1.5

Target: AgLsb4
Experiment: as above
In short: as §1

Row | Binder | SPOT peptide array binding signal intensity
11 | B1 | 989

Target: AgMyo5
Experiment: as above
In short: as §1

Row | Binder | SPOT peptide array binding signal intensity
12 | B1 | ≤ 0

Target: AgNbp2
Experiment: as above
In short: as §1

Row | Binder | SPOT peptide array binding signal intensity
13 | B1 | 558

Target: AgRvs167
Experiment: as above
In short: as §1

Row | Binder | SPOT peptide array binding signal intensity
14 | B1 | 8.17

Target: AgSho1
Experiment: as above
In short: as §1

Row | Binder | SPOT peptide array binding signal intensity
15 | B1 | 850

Target: AgSla1-D1-D2
Experiment: as above
In short: as §1

Row | Binder | SPOT peptide array binding signal intensity
16 | B1 | 14

Target: AgSla1-D3
Experiment: as above
In short: as §1

Row | Binder | SPOT peptide array binding signal intensity
17 | B1 | 4.25

Target: CaAbp1-D1
Experiment: as above
In short: as §1

Row | Binder | SPOT peptide array binding signal intensity
18 | B1 | 56

Target: CaAbp1-D2
Experiment: as above
In short: as §1

Row | Binder | SPOT peptide array binding signal intensity
19 | B1 | 58

Target: CaBbc1
Experiment: as above
In short: as §1

Row | Binder | SPOT peptide array binding signal intensity
20 | B1 | 68

Target: CaBem1-D1
Experiment: as above
In short: as §1

Row | Binder | SPOT peptide array binding signal intensity
21 | B1 | 5

Target: CaBzz1-D1
Experiment: as above
In short: as §1

Row | Binder | SPOT peptide array binding signal intensity
22 | B1 | 212

Target: CaBzz1-D2
Experiment: as above
In short: as §1

Row | Binder | SPOT peptide array binding signal intensity
23 | B1 | 109

Target: CaCyk3
Experiment: as above
In short: as §1

Row | Binder | SPOT peptide array binding signal intensity
24 | B1 | 16.5

Target: CaFus1
Experiment: as above
In short: as §1

Row | Binder | SPOT peptide array binding signal intensity
25 | B1 | 5550

Target: CaHof1
Experiment: as above
In short: as §1

Row | Binder | SPOT peptide array binding signal intensity
26 | B1 | 6

Target: CaHse1
Experiment: as above
In short: as §1

Row | Binder | SPOT peptide array binding signal intensity
27 | B1 | 267

Target: CaLsb1
Experiment: as above
In short: as §1

Row | Binder | SPOT peptide array binding signal intensity
28 | B1 | 19

Target: CaLsb4
Experiment: as above
In short: as §1

Row | Binder | SPOT peptide array binding signal intensity
29 | B1 | 81

Target: CaMyo5
Experiment: as above
In short: as §1

Row | Binder | SPOT peptide array binding signal intensity
30 | B1 | 13.2
